Assay results as given in a collection of fitness landscapes (doi:10.1126/science.1257360).
Over roughly 140,000 sequences, “enrichment ratio after two sorts for PhoP signalling” has its median near 0; the highest 2% begin near 11. Only a selection was taken, and the highest values are over-represented in it overall.

B1: PhoQ; a variant is named by its letters at X, in order, P23837 (parent)
chain: MKKLLRLFFPLSLRVRFLLATAAVVLVLSLAYGMVALIGYSVSFDKTTFRLLRGESNLFYTLAKWENNKLHVELPENIDKQSPTMTLIYDENGQLLWAQRDVPWLMKMIQPDWLKSNGFHEIEADVNDTSLLLSGDHSIQQQLQEVREDDDDAEMTHSVAVNVYPATSRMPKLTIVVVDTIPVELKSSYMVWSWFIYVLSANLLLVIPLLWVAAWWSLRPIEALAKEVRELEEHNRELLNPATTRELTSLVRNLNRLLKSERERYDKYRTTLTDLTHSLKTPLXXLQXXLRSLRSEKMSVSDAEPVMLEQISRISQQIGYYLHRASMRGGTLLSRELHPVAPLLDNLTSALNKVYQRKGVNISLDISPEISFVGEQNDFVEVMGNVLDNACKYCLEFVEISARQTDEHLYIVVEDDGPGIPLSKREVIFDRGQRVDTLRPGQGVGLAVAREITEQYEGKIVAGESMLGGARMEVIFGRQHSAPKDE

Variants of: B1
Experiment: enrichment ratio after two sorts for PhoP signalling (ratio (wild type AVST 3.29)); higher = more functional
Settings: with PhoP (E. coli)
Work on YQEF yielded an enrichment ratio of no more than 0.25. With KAPT the enrichment ratio was no more than 0.25. IGGQ was tested, and the enrichment ratio was no more than 0.25. Work on TFGM yielded an enrichment ratio of 1.64. Variant TDAM has an enrichment ratio of 17.8. YHAM was tested, and the enrichment ratio was no more than 0.25. Variant LTAM has an enrichment ratio of no more than 0.25. GGAM gave an enrichment ratio of 18.2. TFAM showed an enrichment ratio of 18.6. Work on NIAM yielded an enrichment ratio of no more than 0.25. With KDAM the enrichment ratio was no more than 0.25. In the case of TFTM, the enrichment ratio is reported as 3.86. LYIW gave an enrichment ratio of no more than 0.25. With VRDS the enrichment ratio was no more than 0.25. With AYMI the enrichment ratio was 0.272. With ADMI the enrichment ratio was 12.7. For AKMD, the enrichment ratio was no more than 0.25. Work on TDMI yielded an enrichment ratio of 27.6. With LTMI the enrichment ratio was 0.673. Variant AKMI has an enrichment ratio of 12.8. TDFA showed an enrichment ratio of no more than 0.25. Work on TKMG yielded an enrichment ratio of 7.64. Variant PTMI has an enrichment ratio of no more than 0.25. In the case of ADFA, the enrichment ratio is reported as no more than 0.25. In the case of AIMI, the enrichment ratio is reported as 5.72. For TKMI, the enrichment ratio was 38.2. In the case of LVPL, the enrichment ratio is reported as no more than 0.25. PNNY gave an enrichment ratio of no more than 0.25. In the case of WLFH, the enrichment ratio is reported as no more than 0.25. With PLHT the enrichment ratio was no more than 0.25. With QAAQ the enrichment ratio was no more than 0.25. EGTK gave an enrichment ratio of no more than 0.25. APAS was tested, and the enrichment ratio was no more than 0.25. ALRD gave an enrichment ratio of no more than 0.25. ALMG was tested, and the enrichment ratio was 6.08. ALMI was tested, and the enrichment ratio was 17.6. With ATYI the enrichment ratio was no more than 0.25. LTMK showed an enrichment ratio of no more than 0.25. Variant TDMK has an enrichment ratio of 11.7. In the case of ATMI, the enrichment ratio is reported as 19.9. Variant ALMD has an enrichment ratio of no more than 0.25. Variant KDMK has an enrichment ratio of no more than 0.25. ATPA showed an enrichment ratio of no more than 0.25. Work on NVRS yielded an enrichment ratio of no more than 0.25. Work on HGKV yielded an enrichment ratio of no more than 0.25. KGKP gave an enrichment ratio of no more than 0.25. NFLN was tested, and the enrichment ratio was 0.688. AFWR gave an enrichment ratio of no more than 0.25. ADLV was tested, and the enrichment ratio was 8.2. With ASLM the enrichment ratio was 15.3. In the case of ASNS, the enrichment ratio is reported as no more than 0.25. With ASTS the enrichment ratio was 9.85. VRLC showed an enrichment ratio of no more than 0.25. ASLV showed an enrichment ratio of 18.7. Work on NSLF yielded an enrichment ratio of no more than 0.25. Work on ASLF yielded an enrichment ratio of 12.2. With ASHK the enrichment ratio was no more than 0.25. In the case of ASLC, the enrichment ratio is reported as 16.7. ASFM was tested, and the enrichment ratio was 6.83. For KSLF, the enrichment ratio was no more than 0.25. For NIYP, the enrichment ratio was no more than 0.25. LAFW gave an enrichment ratio of no more than 0.25. Variant YYWT has an enrichment ratio of no more than 0.25. ASTK was tested, and the enrichment ratio was no more than 0.25. Variant ASLL has an enrichment ratio of 19.9. With ASTQ the enrichment ratio was 3.55. In the case of VRLL, the enrichment ratio is reported as no more than 0.25. With ASWI the enrichment ratio was 2.59. ASTI was tested, and the enrichment ratio was 13.9. ASLK showed an enrichment ratio of 8.78. Work on ASLS yielded an enrichment ratio of 10.2. ASLI was tested, and the enrichment ratio was 12.7. With ASDK the enrichment ratio was no more than 0.25. ASLA showed an enrichment ratio of 14.6. FNCT gave an enrichment ratio of no more than 0.25. For VWPK, the enrichment ratio was no more than 0.25. Work on EMQV yielded an enrichment ratio of no more than 0.25. RTWK was tested, and the enrichment ratio was no more than 0.25. KHEA was tested, and the enrichment ratio was no more than 0.25. EWFR gave an enrichment ratio of no more than 0.25. ASLY gave an enrichment ratio of 13.9. For KSLY, the enrichment ratio was no more than 0.25. In the case of ASFT, the enrichment ratio is reported as 1.36. For ASNT, the enrichment ratio was no more than 0.25. Variant ASLT has an enrichment ratio of 11.9. Variant ASMT has an enrichment ratio of 12. For KSMT, the enrichment ratio was no more than 0.25. ASNY was tested, and the enrichment ratio was no more than 0.25. Work on KHPW yielded an enrichment ratio of no more than 0.25. MQFI showed an enrichment ratio of 0.491. Variant WDYP has an enrichment ratio of no more than 0.25. Variant ATVW has an enrichment ratio of 3.56. For WCCW, the enrichment ratio was no more than 0.25. KCYM was tested, and the enrichment ratio was no more than 0.25. MLYN gave an enrichment ratio of 1.73. Work on MLYM yielded an enrichment ratio of 8.36. With MCYM the enrichment ratio was 14.1. MCYN gave an enrichment ratio of 11.3. Work on KCYN yielded an enrichment ratio of no more than 0.25. QGPI showed an enrichment ratio of no more than 0.25. In the case of VQSP, the enrichment ratio is reported as no more than 0.25. In the case of FRQT, the enrichment ratio is reported as no more than 0.25. YETN was tested, and the enrichment ratio was no more than 0.25. For ACSF, the enrichment ratio was 13.3. Work on ACGR yielded an enrichment ratio of no more than 0.25. In the case of ACSM, the enrichment ratio is reported as 13.2. ACSK gave an enrichment ratio of 4.64. Variant GKCK has an enrichment ratio of no more than 0.25. Variant TDGP has an enrichment ratio of no more than 0.25. Work on RGGM yielded an enrichment ratio of no more than 0.25. For NMRS, the enrichment ratio was no more than 0.25. NMSA was tested, and the enrichment ratio was no more than 0.25. Work on HPHS yielded an enrichment ratio of no more than 0.25. LAQE was tested, and the enrichment ratio was no more than 0.25. Variant TIQE has an enrichment ratio of 15.1. TQQE showed an enrichment ratio of 44.9. TIQC gave an enrichment ratio of 0.791. Variant AIQE has an enrichment ratio of no more than 0.25. TGQE showed an enrichment ratio of 24.5. Work on PTQE yielded an enrichment ratio of no more than 0.25. With KMQE the enrichment ratio was no more than 0.25. TKQE showed an enrichment ratio of 16.5. With YTQE the enrichment ratio was no more than 0.25. Work on GGQE yielded an enrichment ratio of no more than 0.25. Variant RNQE has an enrichment ratio of no more than 0.25. Work on YCTL yielded an enrichment ratio of 0.295. YAID gave an enrichment ratio of no more than 0.25. In the case of WAIW, the enrichment ratio is reported as no more than 0.25. TIAS gave an enrichment ratio of 11.1. With HPPD the enrichment ratio was no more than 0.25. Variant HRCR has an enrichment ratio of no more than 0.25. In the case of RAAD, the enrichment ratio is reported as no more than 0.25. With GWLP the enrichment ratio was no more than 0.25. FRVC gave an enrichment ratio of no more than 0.25. Variant SLQE has an enrichment ratio of no more than 0.25. Work on SNQE yielded an enrichment ratio of 18.7. For KAQE, the enrichment ratio was no more than 0.25. In the case of KSQE, the enrichment ratio is reported as no more than 0.25. SQQE showed an enrichment ratio of no more than 0.25. For TLQE, the enrichment ratio was 11.7. Variant RSER has an enrichment ratio of no more than 0.25. WLMW showed an enrichment ratio of no more than 0.25. Variant YVFS has an enrichment ratio of no more than 0.25. GCFM gave an enrichment ratio of no more than 0.25. With EFLK the enrichment ratio was no more than 0.25. WILG gave an enrichment ratio of no more than 0.25. With TFTG the enrichment ratio was 13.3. TFLG gave an enrichment ratio of 11.8. TFFG gave an enrichment ratio of no more than 0.25. Variant TFAG has an enrichment ratio of 2.03. For PFLG, the enrichment ratio was no more than 0.25. Variant VSRM has an enrichment ratio of no more than 0.25. TEYG gave an enrichment ratio of 1.95.
